{
  "source": "PubChem BioAssay (NCATS)",
  "note": "A number with no mark means an inactive call. Calls come from the whole dose curve; as a rule, active = well fitted curve in the direction sought with a large enough effect; inconclusive = small, poorly fitted or top-dose-only effect, or another doubt; inactive = no such curve, though single readings can be large or run the other way.",
  "data": [
    {"target": "Hexokinase-4 (Homo sapiens) + Glucokinase regulatory protein (Homo sapiens) (UniProt P35557+Q14397)", "sequence (P35557 whole entry, looked up)": "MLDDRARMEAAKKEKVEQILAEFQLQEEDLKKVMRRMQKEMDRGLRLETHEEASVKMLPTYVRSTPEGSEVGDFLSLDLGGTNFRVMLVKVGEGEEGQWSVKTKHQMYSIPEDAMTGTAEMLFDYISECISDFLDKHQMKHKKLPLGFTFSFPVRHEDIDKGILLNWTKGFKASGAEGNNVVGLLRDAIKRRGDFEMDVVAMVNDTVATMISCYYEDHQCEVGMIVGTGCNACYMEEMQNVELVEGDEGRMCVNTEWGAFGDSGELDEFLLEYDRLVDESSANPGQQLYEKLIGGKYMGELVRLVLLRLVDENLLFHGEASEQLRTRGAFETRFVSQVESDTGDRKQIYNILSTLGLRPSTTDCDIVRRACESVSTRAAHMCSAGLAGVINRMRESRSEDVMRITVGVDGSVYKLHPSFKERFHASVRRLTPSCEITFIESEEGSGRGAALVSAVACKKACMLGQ", "sequence (Q14397 whole entry, looked up)": "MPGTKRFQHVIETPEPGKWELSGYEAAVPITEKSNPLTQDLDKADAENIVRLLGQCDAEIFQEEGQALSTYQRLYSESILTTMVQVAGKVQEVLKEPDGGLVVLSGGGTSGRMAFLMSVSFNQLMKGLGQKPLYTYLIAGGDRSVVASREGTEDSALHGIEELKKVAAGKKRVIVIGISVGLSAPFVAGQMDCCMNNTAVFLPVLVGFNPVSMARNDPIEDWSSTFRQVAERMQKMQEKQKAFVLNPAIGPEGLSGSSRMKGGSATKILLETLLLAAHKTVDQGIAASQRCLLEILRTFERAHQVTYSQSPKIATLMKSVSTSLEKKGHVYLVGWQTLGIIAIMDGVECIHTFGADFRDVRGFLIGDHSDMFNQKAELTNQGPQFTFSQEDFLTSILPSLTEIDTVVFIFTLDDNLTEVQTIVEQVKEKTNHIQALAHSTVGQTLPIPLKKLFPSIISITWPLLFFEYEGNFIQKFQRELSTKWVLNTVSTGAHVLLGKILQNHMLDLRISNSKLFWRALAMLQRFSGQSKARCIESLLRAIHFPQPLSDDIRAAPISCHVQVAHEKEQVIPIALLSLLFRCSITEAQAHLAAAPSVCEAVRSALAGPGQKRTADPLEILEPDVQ", "assay": "qHTS assay for inhibitors of recombinant human GCK-GKRP interaction: HTRF assay (AID 743207);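 note: 0% = DMSO with GCK present and -100% = DMSO wells lacking GCK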", "settings": "recombinant GCK-GKRP HTRF binding, 60 min, with sorbitol-6-phosphate; series mostly up to 57.5 µM; activity change, negative = inhibition: at the top concentration", "excerpt": "Glucokinase (GCK) is a glucose sensor in hepatocytes and pancreatic beta-cells. Hepatic GCK is regulated by glucokinase regulatory protein (GKRP), which is predominantly localized to the liver. GKRP binds to GCK inhibiting its activity in the fasting state while in the presence of glucose the GKRP is displaced. There is an additional layer of regulation by fructose 1-phosphate and fructose 6-phosphate, which inhibit and enhance the GCK-GKRP interaction, respectively. GCK plays a role in glucose homeostasis and there is an interest in the development of strategies to activate GCK to lower blood glucose levels in type 2 diabetes. To date the majority of effort has focused on direct activation of GCK and the assays developed herein look to activate GCK by inhibiting its binding to GKRP. A compound that inhibits the interaction of GCK with GKRP could be important for the treatment of diabetes and can also be used as a tool compound to further elucidate GCK-GKRP biology. To that end, we have developed an HTS biochemical assay using HTRF technology for to interrogate the GCK-GKRP interaction. This assay was screened against a small compound library to look for modulators of activity.\n3 uL of 5 nM GST-GCK and 5 nM FLAG-GKRP proteins with 2 uM S6P (columns 1-2, 4-48; Millipore, Billerica, MA) are dispensed into Greiner, white solid-bottom 1536-well assay plates; columns 3 receive buffer without GCK as a control for maximum inhibition. Buffer contains 2 mM MgCl2, 25 mM KCl, 25 mM Hepes, 1 mM DTT, 0.1% Tween 20 and 0.025% BSA and the pH was adjusted to 7.1. Compounds (23 nL) are then transferred via Kalypsys pin tool equipped with 1536-pin array (10 nL slotted pins, V&P Scientific, San Diego, CA). The library compounds are in columns 5-48 and columns 1-4 serve as controls with DMSO in columns 1 and 3 and 26 mM 1:1.5 fold serial of gluckokinase activator (GKA-EMD) in column 2 and 26 mM of the glucokinase activator (GKA-EMD) in column 4. Following addition of compound, 1 uL of detection antibodies (anti-Flag XL 665 and anti-GST K in reconstitution buffer from Cisbio, Bedford, MA; 0.7 ng/well and 0.0945 ng/well, respectively) is added, and the mixture is allowed to equilibrate for 60 minutes at room temperature. Data are normalized to DMSO-treated control columns with (maximum signal) and without (minimum signal) enzyme. Plates were read on an Envision plate reader (PerkinElmer, Shelton, CT, USA) with excitation at 320 nm and dual-wavelength detection at the Fret donor wavelength (615 nm) and the FRET acceptor wavelength (665 nm).", "units": {"activity change, negative = inhibition": "%"}, "values": [
      {"compound": "CN1C2CCCC1CC(NC(=O)c1nn(C)c3ccccc13)C2", "note": "(configuration not stated)", "activity change, negative = inhibition": -2.89},
      {"compound": "CCc1ccc(/C=C2/SC(=S)NC2=O)cc1", "activity change, negative = inhibition": 1.89},
      {"compound": "S=C(Nc1ccccc1)Nc1nccs1", "activity change, negative = inhibition": -8.67},
      {"compound": "Oc1cc2c(c(Cl)c1O)CCNCC2c1ccccc1", "note": "(configuration not stated)", "activity change, negative = inhibition": -7.84},
      {"compound": "Cc1cccc(/C=C/c2ccccc2)n1", "activity change, negative = inhibition": 6.16},
      {"compound": "CC[N+](CC)(CC)CC", "activity change, negative = inhibition": 5.85},
      {"compound": "C[C@H](Cc1ccccc1)Nc1ncnc2c1ncn2[C@@H]1O[C@H](CO)[C@@H](O)[C@H]1O", "activity change, negative = inhibition": 9.95},
      {"compound": "C/C=C/CC(C)C(O)C1C(=O)NC(CC)C(=O)N(C)CC(=O)N(C)C(CC(C)C)C(=O)NC(C(C)C)C(=O)N(C)C(CC(C)C)C(=O)NC(C)C(=O)NC(C)C(=O)N(C)C(CC(C)C)C(=O)N(C)C(CC(C)C)C(=O)N(C)C(C(C)C)C(=O)N1C", "note": "(configuration not stated)", "activity change, negative = inhibition": -3.47},
      {"compound": "O=Nc1c(-c2c(O)[nH]c3ccccc23)[nH]c2ccccc12", "activity change, negative = inhibition": 5.13},
      {"compound": "O=C1c2ccccc2C(=O)c2c(NCCc3ccc(O)cc3)ccc(NCCc3ccc(O)cc3)c21", "activity change, negative = inhibition": 2.57},
      {"compound": "C1CCC(N=C(NC23CC4CC(CC(C4)C2)C3)N2CCOCC2)CC1", "activity change, negative = inhibition": 1.06},
      {"compound": "N#C/C(=C\\c1ccc(O)c(O)c1)C(=O)Nc1ccccc1", "activity change, negative = inhibition": -1.23}
    ]}
  ]
}
